From PubChem BioAssay (NCI)
Values joined by “and” are separate entries in the source; they are usually repeats but may differ in a detail not shown here. Identical values can stand only once. The panel holds about 83,000 compounds, 20% with a hit somewhere; the sample as a whole holds those more often.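 Negative percent growth values reflect cell death: -40 means 40% of the cells present at the start died, and -100 means all died.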 Active and inactive are the calls of the source. The calls were made as follows: active = growth percent below 10; inactive = the rest.

Test system: MDA-MB-468 breast
Assay: NCI-60 one-dose screen, 48 h (100 = growth as untreated, 0 = no growth, -100 = all killed)
Settings: 10 µM unless noted

| SMILES | growth |
| --- | --- |
| CC1CCCCN1S(=O)(=O)c1ccc(CN=C=S)cc1 (stereo unspecified) | 17.4% (inactive) |
| CCOC(=O)c1c(C)nc2c(c1N)C(=O)C(=O)N2CCc1ccc(OC)c(OC)c1 | 49% (inactive) |
| O=NN(CC(=O)NNc1ccccc1)CC(=O)NNc1ccccc1 | 77.7% (inactive) |
| COc1ccc(S(=O)(=O)NCCNc2nccc(-c3c(-c4cccc(F)c4)nc4sccn34)n2)cc1 | 23.3% (inactive) |
| [2H]C1([2H])CCN(C(=O)C2CC2)c2cc(NS(=O)(=O)c3ccc(-c4cccc(C(N)=O)c4)cc3)ccc21 | -5.25% (active) |
| COc1ccc2nc(-c3ccc(OC)c(OC)c3)cc(-c3nnc(SCC(=O)Nc4ccc(C(C)=O)cc4)o3)c2c1 | 103% (inactive) |
| O=C(/C=C/c1ccc[nH]1)c1ccc(-n2ccc(C(F)(F)F)n2)c(F)c1 | 60.4% (inactive) |
| COc1cc2c(Nc3ccc(NC(=O)Nc4ccc(Cl)c(C(F)(F)F)c4)c(Cl)c3)ncnc2cc1OCCCN1CCN(C)CC1 | -70.1% (active) |
| O=S(=O)(NCCCNc1nccc(-c2c(-c3ccc(O)cc3)nc3sccn23)n1)c1ccc(F)cc1 | -19.2% (active) |
| COc1ccc(-c2nc3c(ncc4ccc(=O)[nH]c43)s2)cc1 | 62.9% (inactive) |
| CCCCCCCCCCCC[n+]1ccc2ccccc2c1 | -30% (active) |
| c1cc2c(ccc3[nH]c(-c4ccc5[nH]ncc5c4)c4c(c32)CCCC4)n1 | 76.7% (inactive) |
| COc1ccc2c(c1)oc1c3[nH]c4ccccc4c3c3c(c21)C(=O)N(O)C3=O | -17.7% (active) |
| CN(CCCCCCCCNc1ccnc2ccccc12)Cc1ccc(-c2ccc(-c3ccc(C#N)cc3)s2)cc1 | -50.4% (active) |
| CCN(CC)C(=O)C[N+](C)(C)CCOC(c1ccccc1)c1ccccc1 | 109% (inactive) |
| CC(C)=CCC[C@](C)(O)[C@H]1CC[C@]2(C)[C@@H]1CC[C@@H]1[C@@]3(C)CC[C@H](OC(=O)CCC(=O)O)C(C)(C)[C@@H]3CC[C@]12C | 30.5% [100 µM] (inactive) |
| COc1ccc2c(c1OC)C(=O)O[C@@H]2[C@H]1c2c(c(C#CC#Cc3ccc(F)c(F)c3)c3c(c2OC)OCO3)CCN1C | 72.4% (inactive) |
| COc1ccccc1/C=C/C(=O)CCC(=O)O | 124% (inactive) |

| SMILES | growth |
| --- | --- |
| COc1cc2nc3cc([N+](=O)[O-])ccc3c(NCCNCC(C)(C)O)c2cc1OC | -37.5% (active) |
| CNC(=O)c1cc(Oc2ccc3nc(NC(=O)c4ccc(CN5CCCN(C)CC5)c(C(F)(F)F)c4)sc3c2)ccn1 | 8.05% (active) |
| COc1ccc(OC)c(/C=C2\Oc3cc(OCCN4CCCC4)ccc3C2=O)c1 | 98.9% (inactive) |
| ClC/C=C/CSc1ncnc2nc[nH]c12 | 103% (inactive) and 127% (inactive) |
| CCCCCCCCCCCCCCCCOc1ccc(S(=O)(=O)N(C)C)cc1[N+](=O)[O-] | 84.2% (inactive) |
| CCCc1n(Cc2ccc3ccccc3n2)cc[n+]1Cc1ccc2ccccc2c1 | -28.4% (active) |
| COc1ccc(C(=O)/C=C/c2ccc(OCc3ccc(Cl)cc3)c(OC)c2)cc1OC | 50.9% (inactive) |
| COc1cccc(-c2nc3sccn3c2-c2ccnc(NCCN3CCCN(C)S3(=O)=O)n2)c1 | 75.6% (inactive) |
| O=c1[nH]c(=O)n(C2C[C@@H](O)[C@@H](CO)O2)cc1F (stereo partly specified) | -3.59% (active) |
| CC(CNC(Cc1ccccc1)c1ccccc1)NC(Cc1ccccc1)c1ccccc1 (stereo unspecified) | 14.5% (inactive) |
| Cc1ccc(S(=O)(=O)n2cc(C(=O)C(=O)N3CCCCC3)c3ccccc32)cc1 | 40.2% (inactive) |
| O=C(NCCCCCCCNC(=O)OCc1ccc2c(Cl)cc(Cl)c(O)c2n1)OCc1ccc2c(Cl)cc(Cl)c(O)c2n1 | -57.3% (active) |
| Cc1cc(O)c2c(c1)C[C@H]1[C@@H]3CC[C@H]4CC(=O)CC[C@]4(C)[C@H]3CC(=O)[C@]21C | 71.4% (inactive) |
| COc1ccc(-c2cc(=O)oc3c4c(ccc23)OCN(Cc2ccc(F)cc2)C4)cc1 | 16.1% (inactive) |
| COc1cc(-c2nn(-c3cccc(NC(=O)Nc4cc(C(F)(F)F)cc(C(F)(F)F)c4)c3)cc2-c2ccncc2)ccc1Cl | -25.4% (active) |
| CCN(CC)CCOC(=O)Nc1c(C(C)C)cccc1C(C)C | 97.3% (inactive) |
| Cc1ccc(-c2nc(C(Cl)Cl)nc3cc(C)nn23)cc1 | -37.7% (active) |
| CN(C)CCCNC(=O)C(c1ccccc1)c1ccccc1 | 111% (inactive) |
